{
  "source": "paper PMC11006913",
  "assay_in_all_cases": "PBM; 200 nM protein, PBS",
  "conditions_in_all_cases": "dsDNA, one strand shown",
  "key": {"[1]": {"biological_target": "T1, NKX2-4 (Homo sapiens, UniProt Q9H2Z4 175-261, P217L)", "T1 sequence": "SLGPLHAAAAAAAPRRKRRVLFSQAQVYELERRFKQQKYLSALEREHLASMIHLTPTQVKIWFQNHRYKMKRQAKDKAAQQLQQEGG"}, "[2]": {"biological_target": "T2, NKX2-4 (Homo sapiens, UniProt Q9H2Z4 175-261, T231S)", "T2 sequence": "T1 sequence with L43P, T57S"}, "[3]": {"biological_target": "T3, NKX2-4 (Homo sapiens, UniProt Q9H2Z4 175-261)", "T3 sequence": "T1 sequence with L43P"}, "[4]": {"biological_target": "T4, NKX2-4 (Homo sapiens, UniProt Q9H2Z4 175-261, R246Q)", "T4 sequence": "T1 sequence with L43P, R72Q"}},
  "note": "Where a chain is given by its changes, count along the chain named.",
  "data": [
    {"sequence": "CTGCGTCC", "values": [
      {"measurement": "binding signal", "setting": "[1]", "value": "9.76 upbm affinity estimate (log intensity, higher = more binding, comparable within an allelic series)"},
      {"measurement": "binding signal", "setting": "[2]", "value": "9.72 upbm affinity estimate (log intensity, higher = more binding, comparable within an allelic series)"},
      {"measurement": "binding signal", "setting": "[3]", "value": "9.74 upbm affinity estimate (log intensity, higher = more binding, comparable within an allelic series)"},
      {"measurement": "binding signal", "setting": "[4]", "value": "9.78 upbm affinity estimate (log intensity, higher = more binding, comparable within an allelic series)"}
    ]},
    {"sequence": "GTCTCGCA", "values": [
      {"measurement": "binding signal", "setting": "[1]", "value": "9.7 upbm affinity estimate (log intensity, higher = more binding, comparable within an allelic series)"},
      {"measurement": "binding signal", "setting": "[2]", "value": "9.57 upbm affinity estimate (log intensity, higher = more binding, comparable within an allelic series)"},
      {"measurement": "binding signal", "setting": "[3]", "value": "9.65 upbm affinity estimate (log intensity, higher = more binding, comparable within an allelic series)"},
      {"measurement": "binding signal", "setting": "[4]", "value": "9.64 upbm affinity estimate (log intensity, higher = more binding, comparable within an allelic series)"}
    ]},
    {"sequence": "CTTGAGGA", "values": [
      {"measurement": "binding signal", "setting": "[1]", "value": "11.9 upbm affinity estimate (log intensity, higher = more binding, comparable within an allelic series)"},
      {"measurement": "binding signal", "setting": "[2]", "value": "12.3 upbm affinity estimate (log intensity, higher = more binding, comparable within an allelic series)"},
      {"measurement": "binding signal", "setting": "[3]", "value": "11.8 upbm affinity estimate (log intensity, higher = more binding, comparable within an allelic series)"},
      {"measurement": "binding signal", "setting": "[4]", "value": "12.2 upbm affinity estimate (log intensity, higher = more binding, comparable within an allelic series)"}
    ]},
    {"sequence": "ACGTACTC", "values": [
      {"measurement": "binding signal", "setting": "[1]", "value": "11.8 upbm affinity estimate (log intensity, higher = more binding, comparable within an allelic series)"},
      {"measurement": "binding signal", "setting": "[2]", "value": "12 upbm affinity estimate (log intensity, higher = more binding, comparable within an allelic series)"},
      {"measurement": "binding signal", "setting": "[3]", "value": "11.7 upbm affinity estimate (log intensity, higher = more binding, comparable within an allelic series)"},
      {"measurement": "binding signal", "setting": "[4]", "value": "11.9 upbm affinity estimate (log intensity, higher = more binding, comparable within an allelic series)"}
    ]},
    {"sequence": "TACTTCAA", "values": [
      {"measurement": "binding signal", "setting": "[1]", "value": "12.5 upbm affinity estimate (log intensity, higher = more binding, comparable within an allelic series)"},
      {"measurement": "binding signal", "setting": "[2]", "value": "12.9 upbm affinity estimate (log intensity, higher = more binding, comparable within an allelic series)"},
      {"measurement": "binding signal", "setting": "[3]", "value": "12.4 upbm affinity estimate (log intensity, higher = more binding, comparable within an allelic series)"},
      {"measurement": "binding signal", "setting": "[4]", "value": "13 upbm affinity estimate (log intensity, higher = more binding, comparable within an allelic series)"}
    ]},
    {"sequence": "CCTGCGCG", "values": [
      {"measurement": "binding signal", "setting": "[1]", "value": "9.34 upbm affinity estimate (log intensity, higher = more binding, comparable within an allelic series)"},
      {"measurement": "binding signal", "setting": "[2]", "value": "9.28 upbm affinity estimate (log intensity, higher = more binding, comparable within an allelic series)"},
      {"measurement": "binding signal", "setting": "[3]", "value": "9.35 upbm affinity estimate (log intensity, higher = more binding, comparable within an allelic series)"},
      {"measurement": "binding signal", "setting": "[4]", "value": "9.37 upbm affinity estimate (log intensity, higher = more binding, comparable within an allelic series)"}
    ]},
    {"sequence": "CTACTTCA", "values": [
      {"measurement": "binding signal", "setting": "[1]", "value": "12.4 upbm affinity estimate (log intensity, higher = more binding, comparable within an allelic series)"},
      {"measurement": "binding signal", "setting": "[2]", "value": "12.6 upbm affinity estimate (log intensity, higher = more binding, comparable within an allelic series)"},
      {"measurement": "binding signal", "setting": "[3]", "value": "12.2 upbm affinity estimate (log intensity, higher = more binding, comparable within an allelic series)"},
      {"measurement": "binding signal", "setting": "[4]", "value": "12.8 upbm affinity estimate (log intensity, higher = more binding, comparable within an allelic series)"}
    ]},
    {"sequence": "CTACTCAA", "values": [
      {"measurement": "binding signal", "setting": "[1]", "value": "12.1 upbm affinity estimate (log intensity, higher = more binding, comparable within an allelic series)"},
      {"measurement": "binding signal", "setting": "[2]", "value": "12.5 upbm affinity estimate (log intensity, higher = more binding, comparable within an allelic series)"},
      {"measurement": "binding signal", "setting": "[3]", "value": "12 upbm affinity estimate (log intensity, higher = more binding, comparable within an allelic series)"},
      {"measurement": "binding signal", "setting": "[4]", "value": "12.4 upbm affinity estimate (log intensity, higher = more binding, comparable within an allelic series)"}
    ]},
    {"sequence": "ACTTATCC", "values": [
      {"measurement": "binding signal", "setting": "[1]", "value": "11.9 upbm affinity estimate (log intensity, higher = more binding, comparable within an allelic series)"},
      {"measurement": "binding signal", "setting": "[2]", "value": "12.1 upbm affinity estimate (log intensity, higher = more binding, comparable within an allelic series)"},
      {"measurement": "binding signal", "setting": "[3]", "value": "11.7 upbm affinity estimate (log intensity, higher = more binding, comparable within an allelic series)"},
      {"measurement": "binding signal", "setting": "[4]", "value": "12.1 upbm affinity estimate (log intensity, higher = more binding, comparable within an allelic series)"}
    ]},
    {"sequence": "GTCCCACA", "values": [
      {"measurement": "binding signal", "setting": "[1]", "value": "9.65 upbm affinity estimate (log intensity, higher = more binding, comparable within an allelic series)"},
      {"measurement": "binding signal", "setting": "[2]", "value": "9.69 upbm affinity estimate (log intensity, higher = more binding, comparable within an allelic series)"},
      {"measurement": "binding signal", "setting": "[3]", "value": "9.67 upbm affinity estimate (log intensity, higher = more binding, comparable within an allelic series)"},
      {"measurement": "binding signal", "setting": "[4]", "value": "9.68 upbm affinity estimate (log intensity, higher = more binding, comparable within an allelic series)"}
    ]},
    {"sequence": "TCCACTCA", "values": [
      {"measurement": "binding signal", "setting": "[1]", "value": "12.4 upbm affinity estimate (log intensity, higher = more binding, comparable within an allelic series)"},
      {"measurement": "binding signal", "setting": "[2]", "value": "12.8 upbm affinity estimate (log intensity, higher = more binding, comparable within an allelic series)"},
      {"measurement": "binding signal", "setting": "[3]", "value": "12.3 upbm affinity estimate (log intensity, higher = more binding, comparable within an allelic series)"},
      {"measurement": "binding signal", "setting": "[4]", "value": "12.8 upbm affinity estimate (log intensity, higher = more binding, comparable within an allelic series)"}
    ]},
    {"sequence": "CGATCGCA", "values": [
      {"measurement": "binding signal", "setting": "[1]", "value": "9.9 upbm affinity estimate (log intensity, higher = more binding, comparable within an allelic series)"},
      {"measurement": "binding signal", "setting": "[2]", "value": "9.92 upbm affinity estimate (log intensity, higher = more binding, comparable within an allelic series)"},
      {"measurement": "binding signal", "setting": "[3]", "value": "9.93 upbm affinity estimate (log intensity, higher = more binding, comparable within an allelic series)"},
      {"measurement": "binding signal", "setting": "[4]", "value": "9.97 upbm affinity estimate (log intensity, higher = more binding, comparable within an allelic series)"}
    ]},
    {"sequence": "ACCGTCTG", "values": [
      {"measurement": "binding signal", "setting": "[1]", "value": "9.6 upbm affinity estimate (log intensity, higher = more binding, comparable within an allelic series)"},
      {"measurement": "binding signal", "setting": "[2]", "value": "9.59 upbm affinity estimate (log intensity, higher = more binding, comparable within an allelic series)"},
      {"measurement": "binding signal", "setting": "[3]", "value": "9.56 upbm affinity estimate (log intensity, higher = more binding, comparable within an allelic series)"},
      {"measurement": "binding signal", "setting": "[4]", "value": "9.61 upbm affinity estimate (log intensity, higher = more binding, comparable within an allelic series)"}
    ]},
    {"sequence": "AGTGCTTA", "values": [
      {"measurement": "binding signal", "setting": "[1]", "value": "12 upbm affinity estimate (log intensity, higher = more binding, comparable within an allelic series)"},
      {"measurement": "binding signal", "setting": "[2]", "value": "12.2 upbm affinity estimate (log intensity, higher = more binding, comparable within an allelic series)"},
      {"measurement": "binding signal", "setting": "[3]", "value": "11.9 upbm affinity estimate (log intensity, higher = more binding, comparable within an allelic series)"},
      {"measurement": "binding signal", "setting": "[4]", "value": "12.2 upbm affinity estimate (log intensity, higher = more binding, comparable within an allelic series)"}
    ]},
    {"sequence": "CACGGCTA", "values": [
      {"measurement": "binding signal", "setting": "[1]", "value": "9.31 upbm affinity estimate (log intensity, higher = more binding, comparable within an allelic series)"},
      {"measurement": "binding signal", "setting": "[2]", "value": "9.28 upbm affinity estimate (log intensity, higher = more binding, comparable within an allelic series)"},
      {"measurement": "binding signal", "setting": "[3]", "value": "9.21 upbm affinity estimate (log intensity, higher = more binding, comparable within an allelic series)"},
      {"measurement": "binding signal", "setting": "[4]", "value": "9.29 upbm affinity estimate (log intensity, higher = more binding, comparable within an allelic series)"}
    ]},
    {"sequence": "CGGAATCA", "values": [
      {"measurement": "binding signal", "setting": "[1]", "value": "9.89 upbm affinity estimate (log intensity, higher = more binding, comparable within an allelic series)"},
      {"measurement": "binding signal", "setting": "[2]", "value": "9.89 upbm affinity estimate (log intensity, higher = more binding, comparable within an allelic series)"},
      {"measurement": "binding signal", "setting": "[3]", "value": "9.83 upbm affinity estimate (log intensity, higher = more binding, comparable within an allelic series)"},
      {"measurement": "binding signal", "setting": "[4]", "value": "9.94 upbm affinity estimate (log intensity, higher = more binding, comparable within an allelic series)"}
    ]},
    {"sequence": "CGCCACAA", "values": [
      {"measurement": "binding signal", "setting": "[1]", "value": "9.76 upbm affinity estimate (log intensity, higher = more binding, comparable within an allelic series)"},
      {"measurement": "binding signal", "setting": "[2]", "value": "9.79 upbm affinity estimate (log intensity, higher = more binding, comparable within an allelic series)"},
      {"measurement": "binding signal", "setting": "[3]", "value": "9.73 upbm affinity estimate (log intensity, higher = more binding, comparable within an allelic series)"},
      {"measurement": "binding signal", "setting": "[4]", "value": "9.79 upbm affinity estimate (log intensity, higher = more binding, comparable within an allelic series)"}
    ]},
    {"sequence": "AACTCTTG", "values": [
      {"measurement": "binding signal", "setting": "[1]", "value": "11.7 upbm affinity estimate (log intensity, higher = more binding, comparable within an allelic series)"},
      {"measurement": "binding signal", "setting": "[2]", "value": "11.8 upbm affinity estimate (log intensity, higher = more binding, comparable within an allelic series)"},
      {"measurement": "binding signal", "setting": "[3]", "value": "11.6 upbm affinity estimate (log intensity, higher = more binding, comparable within an allelic series)"},
      {"measurement": "binding signal", "setting": "[4]", "value": "12 upbm affinity estimate (log intensity, higher = more binding, comparable within an allelic series)"}
    ]},
    {"sequence": "ACGCCGCA", "values": [
      {"measurement": "binding signal", "setting": "[1]", "value": "9.67 upbm affinity estimate (log intensity, higher = more binding, comparable within an allelic series)"},
      {"measurement": "binding signal", "setting": "[2]", "value": "9.65 upbm affinity estimate (log intensity, higher = more binding, comparable within an allelic series)"},
      {"measurement": "binding signal", "setting": "[3]", "value": "9.64 upbm affinity estimate (log intensity, higher = more binding, comparable within an allelic series)"},
      {"measurement": "binding signal", "setting": "[4]", "value": "9.74 upbm affinity estimate (log intensity, higher = more binding, comparable within an allelic series)"}
    ]}
  ]
}
